Data from PubChem BioAssay (EPA / NIEHS).
Calls of active or inactive are those of the source. Rule for the calls: active = hit-call score of the fitted dose curve at least 0.9, where 1 is the maximum; inactive = score below 0.9.

Experiment: CCTE_Padilla_ZF_Score.Tail: CCTE's 144 Hour Post-fertilization zebrafish Assay Score for Tail Malformation, Padilla Lab (AID 2284414)
Method: CCTE_Padilla_ZF_Phenotype_Score is a whole embryo, multiplexed assay using zebrafish ova exposed for 144 hours post fertilization on a 96-well plate.CCTE_Padilla_ZF_Score.Tail is one of one assay component(s) measured or calculated from the CCTE_Padilla_ZF_Phenotype_Score assay. It is designed to make measurements of zebrafish development as detected with brightfield microscopy of developing zebrafish embryos.Data from the assay component CCTE_Padilla_ZF_Score.Tail was analyzed into 1 assay endpoints. This assay endpoint, CCTE_Padilla_ZF_Score.Tail, was analyzed in the positive analysis fitting direction relative to DMSO as the negative control and baseline of activity. Using a type of viability reporter, gain-of-signal activity can be used to understand changes in developmentals as they relate to the whole embryo. To generalize the intended target to other relatable targets, this assay endpoint is annotated to the zebrafish development intended target family, where the subfamily is lower trunk morphogenesis.
Zebrafish husbandry: Wild type adult zebrafish (Danio rerio; undefined outbred stock obtained from Aquatic Research Organisms, Hampton, NH, 03842) were housed in an AAALAC-approved animal facility at 28C with a 14:10 h light: dark cycle (lights on at 08:30 h). Adult fish (2-3 females per male; density = 15-20 adults per tank) were kept in one of several 9-liter (L) flow-through colony tanks (Aquaneering Inc., San Diego, CA). All adults in a colony tank were placed in a 2 L (static) breeding tank (Aquatic Habitats, Apopka, FL) one hour prior to light onset. Typically, adults from two to three colony tanks were mated on the same day. Two hours after light onset the adults were returned to the colony tank. All embryos were gathered from each breeder tank, pooled, and placed in a 28C water bath for 2 h, followed by two washes with 0.06% bleach (v/v) in 10% Hanks' Balanced Salt Solution (13.7 mM NaCl 0.54 mM KCl, 25 uM Na2HPO4, 130 uM CaCl2 100 um MgSO4 and 420 um NaHCO3,), hereafter referred to as Hanks' solution, for 5 min in order to remove any residual bacteria or fungi. Immediately following washing, the embryos were examined, and healthy embryos were separated from dead or unfertilized eggs and moved into fresh Hanks'. Chemical exposures: Zebrafish embryos were exposed in 96-well plates. Between 6- and 8-hours post fertilization (hpf), healthy embryos (with chorions) were transferred, one embryo per well, into 96 well (0.5 mL) microtiter plates (Cell Culture-Treated, Flat-Bottom Microplate 96 well [Corning Costar, Kennebunk, ME; Cat 09-761-145]) filled with 200 uL of Hanks' solution. A random number generator was used to assign the order in which the rows of embryos were plated in 96 well plates each week. After plating, the embryos were dosed with 0.8 uL of the chemical dosing solution then immediately sealed with AlumaSeal II (Excel Scientific Inc, Victorville, CA) to prevent volatilization of the chemicals, and then placed in a leakproof secondary container. These containers were placed in an incubator maintained on a 14:10 h light: dark cycle at 26C for rearing. On 5 dpf, live larvae were gently moved out of the plate with test chemicals and into a new 96 well mesh plate (Millipore Corp., Bedford, MA) with just the Hanks' solution. Once within the mesh well plate, the animals were rinsed with 400 uL of fresh Hanks' three times, and then the plates were covered with a non-adhesive material (Microseal A, BioRad, Hercules, CA), plate lid added, and then plate sides wrapped in Parafilm (PM992, Bermis Company, Neenah, WI), and returned to the incubator. […]

SMILES	outcome
CO[Si](C)(CCC(F)(F)C(F)(F)C(F)(F)C(F)(F)C(F)(F)C(F)(F)F)OC	inactive
C=CC(=O)OCC(F)(F)C(F)(F)C(F)(F)C(F)(F)C(F)(F)C(F)(F)C(F)(F)C(F)F	inactive
OCC(F)(F)C(F)(F)C(F)(F)C(F)(F)C(F)(F)C(F)(F)C(F)(F)C(F)(F)CO	inactive
O=C(O)C(F)(F)C(F)(F)C(F)(F)OC(F)(F)F	inactive
OC(O)C(F)(F)C(F)(F)F	inactive
OCCCC(F)(F)C(F)(F)C(F)(F)C(F)(F)C(F)(F)C(F)(F)C(F)(F)C(F)(F)F	inactive
O=S(=O)(Cl)C(F)(F)C(F)(F)C(F)(F)C(F)(F)C(F)(F)C(F)(F)C(F)(F)C(F)(F)F	inactive
NC(=O)C(F)(F)C(F)(F)C(F)(F)C(F)(F)C(N)=O	inactive
O=S(=O)(O)CCC(F)(F)C(F)(F)C(F)(F)C(F)(F)F	inactive
OCC(O)CC(F)(F)C(F)(F)C(F)(F)C(F)(F)C(F)(F)C(F)(F)C(F)(F)C(F)(F)F (stereo not given)	inactive
FC(F)(F)C(F)(F)C(F)(F)CC1CO1 (stereo not given)	inactive
NCC(F)(F)C(F)(F)C(F)(F)C(F)(F)C(F)(F)C(F)(F)C(F)(F)C(F)(F)F	inactive
O=C(Cl)C(F)(F)C(F)(F)C(F)(F)C(F)(F)C(F)(F)C(F)(F)C(F)(F)F	inactive
O=C(O)C(F)(F)C(F)(F)C(F)(F)C(F)(F)C(F)(F)C(F)(F)C(F)F	inactive
O=C(Cl)C(F)(F)C(F)(F)C(F)(F)C(F)(F)C(F)(F)C(F)(F)F	inactive
NC(O)(C(F)(F)F)C(F)(F)F	inactive
O=C(O)CCC(F)(F)C(F)(F)C(F)(F)F	inactive
NCC(F)(F)C(F)(F)C(F)(F)C(F)(F)C(F)(F)C(F)(F)F	inactive
CCOC(=O)CC(=O)C(F)(F)C(F)(F)F	inactive
O=C(F)C1(F)C(F)(F)C(F)(F)C(F)(F)C(F)(F)C1(F)F	inactive

SMILES	outcome
NC(=O)C(F)(F)C(F)(F)C(F)(F)C(F)(F)C(F)(F)C(F)(F)C(F)(F)F	inactive
O=C(O)C(F)(F)C(F)(F)C(F)(F)OC(F)(C(F)(F)F)C(F)(F)F	inactive
CN(C(=O)C(F)(F)C(F)(F)C(F)(F)F)[Si](C)(C)C	inactive
CCN(CCO)S(=O)(=O)C(F)(F)C(F)(F)C(F)(F)C(F)(F)C(F)(F)C(F)(F)C(F)(F)C(F)(F)F	inactive
NS(=O)(=O)C(F)(F)C(F)(F)C(F)(F)C(F)(F)C(F)(F)C(F)(F)F	inactive
O=C(O)C(F)(F)OC(F)(F)C(F)(F)OC(F)(F)C(F)(F)OC(F)(F)F	inactive
C=CC(=O)OCCC(F)(F)C(F)(F)C(F)(F)C(F)(F)F	inactive
O=S(=O)(O)CCC(F)(F)C(F)(F)C(F)(F)C(F)(F)C(F)(F)C(F)(F)C(F)(F)C(F)(F)F	inactive
O=C(O)C(F)(F)C(F)(F)C(F)(F)C(=O)O	inactive
OCC(O)CC(F)(F)C(F)(F)C(F)(F)C(F)(F)F (stereo not given)	inactive
NC(=O)C(F)(F)C(F)(F)C(F)(F)F	inactive
O=C(O)CCC(F)(F)C(F)(F)C(F)(F)C(F)(F)C(F)(F)C(F)(F)C(F)(F)F	inactive
COC(F)(C(F)F)C(F)(F)F (stereo not given)	inactive
C=CC(=O)OCC(F)(F)C(F)(F)C(F)(F)COC(=O)C=C	inactive
OCC(F)(F)C(F)(F)C(F)(F)CO	inactive
OCCCCC(F)(F)C(F)(F)C(F)(F)C(F)(F)F	inactive
CNS(=O)(=O)C(F)(F)C(F)(F)C(F)(F)C(F)(F)C(F)(F)C(F)(F)C(F)(F)C(F)(F)F	inactive
FC(F)(F)C(F)(F)C(F)(F)C(F)(F)C(F)(F)C(F)(F)C(F)(F)CCI	inactive
C=C(C)C(=O)OCC(F)(F)C(F)(F)C(F)(F)C(F)F	inactive
O=S(=O)(OCC(F)(F)F)C(F)(F)C(F)(F)C(F)(F)C(F)(F)F	inactive
